A selection: hits, their analogues and other compounds. The true share with any hit is near 7.5%.
KinaseGlo FLuc: blocks Kinase-Glo luciferase, a counter-screen artifact. Q27757. Kinase-Glo luciferase, ATP luminescence, 8 min. Potency, µM (highest dose often 38.3 µM), for the others: at the highest dose activity change, negative = inhibition, actives largely listed as inhibitors. 200,000 tested, 0.28% active. AID 1379; further: on the % scale 0 is the no-effect control and ±100 the full control effect; nearly all actives have a fitted effect of over 60% in size
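Substrate mix (final 50 mM imidazole pH 7.2, 50 mM KCl, 7 mM MgCl2, 10 uM ATP, 0.01% Tween 20, 0.05% BSA) plus pin-tool compound, then Kinase-Glo detection mix; 8 min ambient, luminescence read.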
FLuc modulator: inhibits or activates purified firefly luciferase, miR-21 counter-screen. AID 588342. Potency, µM (top dose mostly 57.5 µM), for inactives: at the top dose activity change, negative = inhibition, usual class: inhibitors. purified FLuc, Km substrates, luminescence inhibition. 360,000 tested, 6.9% active;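 further: plate controls were vehicle for no effect and reference inhibitor for full effect; nearly all actives have a fitted effect of over 55% in size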
Target sequence (P08659 whole entry, looked up): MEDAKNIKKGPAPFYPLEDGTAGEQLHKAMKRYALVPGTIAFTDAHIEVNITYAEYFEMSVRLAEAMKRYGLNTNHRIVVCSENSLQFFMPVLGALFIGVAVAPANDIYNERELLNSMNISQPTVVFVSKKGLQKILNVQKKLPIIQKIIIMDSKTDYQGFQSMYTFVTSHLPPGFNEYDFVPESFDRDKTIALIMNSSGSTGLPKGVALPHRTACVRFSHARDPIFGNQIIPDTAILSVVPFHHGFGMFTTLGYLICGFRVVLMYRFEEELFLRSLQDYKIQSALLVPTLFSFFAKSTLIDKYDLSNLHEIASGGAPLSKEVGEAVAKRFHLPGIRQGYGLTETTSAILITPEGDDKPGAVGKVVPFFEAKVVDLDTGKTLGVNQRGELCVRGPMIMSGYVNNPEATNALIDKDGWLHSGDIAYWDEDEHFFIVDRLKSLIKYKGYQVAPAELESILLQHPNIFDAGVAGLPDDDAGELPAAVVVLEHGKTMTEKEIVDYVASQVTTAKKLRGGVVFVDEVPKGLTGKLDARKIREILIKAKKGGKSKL
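Biochemical qHTS of compounds, final roughly 60 µM downward over six points, against 10 nM purified firefly luciferase using Km concentrations of substrates (10 uM D-luciferin, 10 uM ATP) in Tris acetate pH 7.5 buffer; luminescence output.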
SMN2 splice enh: enhancers of SMN2 splice variant expression | AID 1458 | HEK293 SMN2-luciferase splicing reporter, luminescence, 30-36 h | Potency, µM (series often up to 46.1 µM), without a hit: top-dose activity change, positive = activation, most hits filed as activators | 210,000 tested, 2.8% active; further: % of control where 0% means no effect; nearly all actives have a fitted effect of over 55% in size
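qHTS luciferase splicing reporter: luminescence rises when SMN2 exon 7 is included in transfected HEK293 cells. Compound exposure lasted 30-36 h at 37C, with 4.5 mM final sodium butyrate as control, followed by a ONE-Glo read.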
Rab9 promoter act: activators of Rab9 promoter; Huh7 Rab9 promoter-luciferase reporter, luminescence, 24 h; Potency, µM (top dose mostly 9.22 µM), without a hit: at the top dose activation, negative = inhibition, actives largely listed as activators; 320,000 tested, 2.8% active; AID 485297; further: % of control where 0% means no effect; nearly all actives have a fitted effect of over 60% in size
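Measured in stably transfected Huh7 cells bearing a Rab9 promoter–luciferase construct: 24 h compound treatment at 37 °C, followed by luminescence detection.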
ELG1 genotox: genotoxicity induction in ELG1-luciferase HEK293T cells. HEK293T ELG1-luciferase reporter, luminescence, 16 h. Potency, µM (titrated, usually from 46 µM), for the others: at the top dose activity change, positive = activation, most hits filed as activators. 330,000 tested, 1.3% active; further: % of control where 0% means no effect; nearly all actives have a fitted effect of over 60% in size
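Genotoxic stress is detected as increased luminescence from luciferase-tagged ELG1 in HEK293T cells, measured with ONE-Glo after a 16 hr treatment at 37 °C.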
NPC1 promoter act: NPC1 promoter activation; Potency, µM (doses to about 9.22 µM), without a hit: at the highest dose activation, hits mostly activators; 320,000 tested, 2.4% active; Huh7 NPC1 promoter luciferase reporter, 24 h; AID 485313; further: % of control where 0% means no effect; nearly all actives have a fitted effect of over 60% in size
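Huh7 reporter cells (NPC1 promoter driving luciferase) are dosed with compound for 24 h at 37 °C, 5% CO2; luciferase detection reagent is then added and luminescence measured after 10 min at ambient temperature.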
Active calls of the source: *; [ ] = remark or other dose. The call rests on the fitted dose curve; in most records, active means well fitted curve in the direction sought with a large enough effect; inconclusive means small, poorly fitted or top-dose-only effect, or another doubt; inactive means no such curve, though single readings can be large; an effect the other way counts as inactive or inconclusive. Potency means the concentration at half of the fitted maximal effect.

Results for Cc1nnc2c3cnn(-c4ccc(Cl)cc4)c3ncn12 ?
KinaseGlo FLuc: -4%; FLuc modulator: inconclusive; SMN2 splice enh: -8%; Rab9 promoter act: inconclusive; ELG1 genotox: 21µM*; NPC1 promoter act: inconclusive

How did CC(=O)OCC(=O)[C@@]1(O)[C@H](C)C[C@@H]2[C@H]3CCC4=CC(=O)C=C[C@]4(C)[C@]3(F)[C@@H](O)C[C@@]21C do in these assays?
KinaseGlo FLuc: -1%[17.1 µM]; SMN2 splice enh: -2%[20.6 µM]

What do the screens show for `NS(=O)(=O)c1cccc(NC(=O)c2cc3ccccc3o2)c1`?
KinaseGlo FLuc: -20%; FLuc modulator: 2.1µM*; Rab9 promoter act: inconclusive; ELG1 genotox: 8%; NPC1 promoter act: inconclusive

How did Nc1ccc(-n2ccnc2)cc1 do in these assays?
KinaseGlo FLuc: 1%; FLuc modulator: -2%; SMN2 splice enh: -10%; Rab9 promoter act: -10%; ELG1 genotox: 0%; NPC1 promoter act: 5%

What do the screens show for `Cc1ccccc1Nc1c(-c2cccnc2)nc2ccc(Cl)cn12`?
FLuc modulator: 4%; SMN2 splice enh: 10%

What do the screens show for `O=Cc1ccc(-c2nc3ccccc3s2)o1`?
KinaseGlo FLuc: inconclusive; FLuc modulator: 11µM*; SMN2 splice enh: 11µM*; Rab9 promoter act: inconclusive; ELG1 genotox: inconclusive; NPC1 promoter act: 27%

What do the screens show for `Cc1ccc2nc(Nc3ccc4[nH]c(=O)[nH]c4c3)c(-n3nc(C)cc3C)nc2c1`?
KinaseGlo FLuc: 0%; FLuc modulator: 0.85µM*; SMN2 splice enh: 18µM*; Rab9 promoter act: inconclusive; ELG1 genotox: inconclusive; NPC1 promoter act: 25%

What do the screens show for `COc1ccc(CCNc2ncnc3c2nnn3C)cc1OC`?
FLuc modulator: -2%

How did COc1ccccc1NC(=O)c1cccc(NC(=O)c2ccco2)c1 do in these assays?
KinaseGlo FLuc: 3%; FLuc modulator: inconclusive; SMN2 splice enh: -5%; Rab9 promoter act: -3%; ELG1 genotox: 1%; NPC1 promoter act: -3%

How did O=C(Cn1nnc(-c2cccs2)n1)NNC(=O)c1ccccc1Cl do in these assays?
FLuc modulator: 3%; Rab9 promoter act: 3%; ELG1 genotox: 0%; NPC1 promoter act: -9%

What do the screens show for `COc1ccc2c(c1)CCc1c(C(=O)Nc3cc(OC)c(Cl)cc3OC)noc1-2`?
FLuc modulator: -5%; SMN2 splice enh: 3%

Results for COc1ccc(C(=O)Nc2cccc(C(C)=O)c2)c(OC)c1OC ?
KinaseGlo FLuc: -2%; FLuc modulator: 12µM*; SMN2 splice enh: -3%; Rab9 promoter act: 23%; ELG1 genotox: inconclusive; NPC1 promoter act: 20%

Results for Cc1ccc(C)c(NC(=O)CN2C(=O)c3cccnc3Oc3ccc(C)cc32)c1 ?
FLuc modulator: -7%

What do the screens show for `COc1cc(CNn2cnnc2)ccc1OCC(=O)NC1CCCCC1`?
KinaseGlo FLuc: 3%; FLuc modulator: -1%; SMN2 splice enh: -29%; Rab9 promoter act: -28%; ELG1 genotox: 5%; NPC1 promoter act: 1%

Results for COc1cc(/C=N/Nc2nc3ccccc3[nH]2)cc(OC)c1O ?
FLuc modulator: 4.8µM*; Rab9 promoter act: 21%; ELG1 genotox: 14%; NPC1 promoter act: 14%

Results for Cc1c(O)ccc(/C=N/Nc2ncccc2[N+](=O)[O-])c1O ?
FLuc modulator: 1.1µM*; Rab9 promoter act: 3.2µM*; ELG1 genotox: 2.6µM*; NPC1 promoter act: 0.56µM*

Source: PubChem (National Center for Advancing Translational Sciences (NCATS))
